Results reported in PubChem BioAssay (NCATS).
Records with an inconclusive call do not appear. A call without a number means that no potency is given here. Active and inactive are the calls of the source. Calls come from the whole dose curve; as a rule, active = well fitted inhibition curve with a large enough effect; inconclusive = small, poorly fitted or top-dose-only effect; inactive = flat fitted curve, though single readings scatter.

system: CRL-7250; experiment: qHTS assay to identify novel small-molecules to repurpose for Merkel cell carcinoma treatment (AID 1296009); conditions: MCC and control cell lines, CellTiter-Glo viability, 72 h; series mostly up to 92 µM; note: nearly all actives have a fitted effect of over 60% in size
In short: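 After compound transfer in DMSO, plates were kept 72 hr at 37 degree celsius. Luminescent ATP signal from CellTiter-Glo served as viability measure, normalized against DMSO and no-cell controls.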

SMILES | Potency
COc1cc(C2c3cc(O)c(OC)cc3CC(CO)C2CO)ccc1O (configuration not stated) | inactive
COc1cc([C@@H]2Oc3c(OC)cc(CCCO)cc3[C@@H]2CO[C@@H]2O[C@H](CO)[C@@H](O)[C@H](O)[C@H]2O)ccc1O | inactive
CCCCCOC(=O)Nc1nc(=O)n(C2O[C@H](C)[C@@H](O)[C@H]2O)cc1F (some centres not stated) | inactive
CC(C)S(=O)(=O)NC[C@H](C)c1ccc(NC(=O)c2cc(F)cc(F)c2)cc1 | inactive
CC1(O)CCC2C(C(=O)O)=COC(OC3OC(CO)C(O)C(O)C3OC(=O)/C=C/c3ccc(O)cc3)C21 (configuration not stated) | inactive
C=CC1(C)CC2CCC3C(C)(C(=O)O)CCCC3(C)C2=CC1=O (configuration not stated) | inactive
C=C1CCC2(OC1)OC1CC3C4CC=C5CC(O)CC(O[C@@H]6OC[C@@H](O)[C@H](O)[C@H]6O)C5(C)C4CCC3(C)C1(O)C2C (some centres not stated) | inactive
CC1=CC(=O)CC(C)(C)C1(O)CCC(C)O (configuration not stated) | inactive
COc1cccc(CN(C(=O)CC(C)(C)C)[C@H]2C[C@H](C(=O)N3CCNCC3)N(Cc3ccc4c(c3)OCO4)C2)c1 | inactive
CC1(C)CC[C@]2(C(=O)O[C@@H]3O[C@H](CO)[C@@H](O)[C@H](O)[C@H]3O)CC[C@]3(C)C(=CCC4[C@@]5(C)C[C@@H](O)[C@H](O)[C@@](C)(CO)C5[C@H](O)C[C@]43C)C2[C@@H]1O (some centres not stated) | inactive
CC(=O)OC1C(OC(=O)c2ccccc2)C2C(C)(C)CCC(OC(C)=O)C2(C)C23CCC(C)(C2)C(=O)CC13 (configuration not stated) | inactive
CC(C)S(=O)(=O)N[C@H]1CCOC[C@@H]1c1ccc(-c2ccc(C#N)s2)cc1 | inactive
